# Several values for one entry are separate records, joined by “and”; a condition that tells them apart may be missing. Equal values may be shown once.
# Molecular target: Mitogen-activated protein kinase kinase kinase kinase 4 (Homo sapiens) (UniProt O95819)
# Conditions: at 0.1 µM
# Chain of Mitogen-activated protein kinase kinase kinase kinase 4 (Homo sapiens) (O95819 2-1239 limits assumed): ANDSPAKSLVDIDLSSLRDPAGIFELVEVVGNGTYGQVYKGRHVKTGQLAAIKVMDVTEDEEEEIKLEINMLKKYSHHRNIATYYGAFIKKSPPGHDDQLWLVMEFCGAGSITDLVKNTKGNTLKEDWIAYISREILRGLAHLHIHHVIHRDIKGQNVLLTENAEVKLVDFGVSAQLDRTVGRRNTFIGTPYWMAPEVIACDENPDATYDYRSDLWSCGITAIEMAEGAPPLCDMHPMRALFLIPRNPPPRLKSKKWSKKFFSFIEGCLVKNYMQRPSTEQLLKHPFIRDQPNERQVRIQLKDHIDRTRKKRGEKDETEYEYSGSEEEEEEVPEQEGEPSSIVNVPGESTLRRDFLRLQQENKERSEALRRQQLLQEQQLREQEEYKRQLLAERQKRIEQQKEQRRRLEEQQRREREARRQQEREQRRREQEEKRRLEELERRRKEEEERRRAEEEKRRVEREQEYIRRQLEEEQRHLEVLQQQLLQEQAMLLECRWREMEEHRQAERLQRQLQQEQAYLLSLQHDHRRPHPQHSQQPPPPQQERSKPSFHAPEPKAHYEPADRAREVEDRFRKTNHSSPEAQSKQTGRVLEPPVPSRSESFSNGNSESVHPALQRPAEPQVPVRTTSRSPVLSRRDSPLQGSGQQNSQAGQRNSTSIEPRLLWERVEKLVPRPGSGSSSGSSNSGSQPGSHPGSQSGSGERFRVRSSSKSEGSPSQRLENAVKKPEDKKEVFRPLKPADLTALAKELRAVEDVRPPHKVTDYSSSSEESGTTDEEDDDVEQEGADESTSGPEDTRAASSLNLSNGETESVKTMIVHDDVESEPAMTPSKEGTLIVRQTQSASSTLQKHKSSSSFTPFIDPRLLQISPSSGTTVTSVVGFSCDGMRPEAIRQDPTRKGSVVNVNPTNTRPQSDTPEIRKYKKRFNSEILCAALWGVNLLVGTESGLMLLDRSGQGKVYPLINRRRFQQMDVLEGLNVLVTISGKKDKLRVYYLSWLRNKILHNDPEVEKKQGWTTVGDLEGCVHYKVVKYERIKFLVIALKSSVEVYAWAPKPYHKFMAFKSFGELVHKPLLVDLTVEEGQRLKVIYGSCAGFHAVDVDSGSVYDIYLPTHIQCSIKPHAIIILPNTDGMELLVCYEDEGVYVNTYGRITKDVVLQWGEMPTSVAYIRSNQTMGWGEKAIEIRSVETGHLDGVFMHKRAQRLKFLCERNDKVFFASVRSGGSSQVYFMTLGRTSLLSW
row,SMILES,inhibition
1,CNC(=O)c1cncc(/C=C/c2ccccc2C)c1,8.34%
2,CC(C)c1ccc(-c2cc(-c3c[nH]nc3-c3ccccn3)ccn2)cc1,10.9%
3,Fc1cccc(COc2ccc(Nc3ncncc3C#Cc3ccccc3)cc2Cl)c1,6.19%
4,NS(=O)(=O)c1ccc(N/N=C2\C(=O)Nc3cccc(CCc4ccncc4)c32)cc1,4.39%
5,CCn1c(-c2nonc2N)nc2cncc(C(=O)NCCNC)c21,4.46%
6,CS(=O)(=O)CCNCc1ccc(-c2ccc3ncnc(Nc4ccc(OCc5cccc(C(F)(F)F)c5)cc4)c3c2)o1,2.66%
7,Cc1cc(O)cc(C)c1/C=C/c1cncc(C(=O)OC(C)(C)C)c1,7.27%
8,O=C(O[C@H]1CN[C@H](C#Cc2cc3ncnc(Nc4ccc(OCc5cccc(F)c5)c(Cl)c4)c3s2)C1)N1CCOCC1,5.04%
9,c1ccc(-c2n[nH]cc2-c2ccnc(-c3ccc(OCCn4ccnc4)cc3)c2)nc1,42.6%
10,c1cnn2ncc(-c3ccnc(NCCCN4CCOCC4)n3)c2c1,4.7%
11,O=C(O[C@H]1CN[C@H](C#Cc2cc3ncnc(Nc4ccc5c(ccn5Cc5cc(F)ccc5F)c4)c3s2)C1)N1CCOCC1,5.04%
12,O=C(O[C@H]1CN[C@H](C#Cc2cc3ncnc(Nc4ccc5c(cnn5Cc5ccccc5)c4)c3s2)C1)N1CCOCC1,-0.91%
13,COc1ccc(Nc2ncc(-c3ccccc3)o2)cc1OC,8.63%
14,CC1=C(C(=O)Nc2ccc3[nH]nc(C)c3c2)C(c2ccc(C(F)(F)F)cc2)CC(=O)N1 (stereo unspecified),4.23%
15,Cn1c(-c2nonc2N)nc2cnccc21,6.14%
16,CCS(=O)(=O)c1ccc(OC)c(Nc2ncc(-c3cccc(F)c3)o2)c1,6.47%

row,SMILES,inhibition
1,Cc1nnc(-c2cccc(-c3ccc(C(=O)NCC4CC4)cc3)c2)o1,7.44%
2,COc1cc2c(cc1Nc1nc(Nc3cccc(F)c3C(N)=O)c3cc[nH]c3n1)N(C(=O)CN1CCN(C(C)C)CC1)CC2,0.45%
3,COc1cc(N2CCN(C(C)C)CC2)ccc1Nc1nc(Nc2cccc(F)c2C(=O)O)c2cc[nH]c2n1,7.43%
4,NC(=O)c1ccc2c(-c3ccnc(NCCCO)n3)c(-c3ccc(F)cc3)nn2c1,9.85%
5,COc1ccccc1-c1cc(/C=C2\C(=O)Nc3ncc(Br)cc32)cc(Br)c1O,5.7%
6,COC(=O)Nc1nc2ccc(Oc3ccc(NC(=O)Nc4cc(C(F)(F)F)ccc4F)cc3)cc2s1,2.18%
7,CN1CCC(C(=O)Nc2n[nH]c3nc(-c4ccc(O)cc4)c(Br)cc23)CC1,7.33% and 2.89%
8,CCOc1ccc2c(-c3ccnc(Nc4cc(OC)cc(C(F)(F)F)c4)n3)cnn2n1,1.85%
9,CC1=C(C(=O)Nc2ccc3[nH]ncc3c2)C(c2ccc(F)cc2)N=C(c2ccc(C(F)(F)F)nc2)N1 (stereo unspecified),2.89%
10,Nc1ncnc2occ(-c3ccc(NC(=O)Nc4cc(C(F)(F)F)ccc4F)cc3)c12,7.35% and 0.68%
11,CCS(=O)(=O)c1ccc(OC)c(Nc2ncc(-c3cccc(C(C)=O)c3)o2)c1,3.37%
12,FC(F)(F)CNc1nccc(-c2cnn3ncccc23)n1,1.9%
13,CN(C)CCNC(=O)Nc1ccc(N(C)c2ccnc(Nc3ccc(CS(C)(=O)=O)cc3)n2)cc1,4.07%
14,Nc1nccc(-c2c(-c3ccc(F)cc3)ncn2C2CCNCC2)n1,-1.38% and 3.46%
15,CN1CCC(n2cnc(-c3ccc(F)cc3)c2-c2ccnc(NCCO)n2)CC1,7.52%

# Source: ChEMBL document CHEMBL1961873, “Compounds: GSK PKIS; Assays: Nanosyn kinase panel” (2012)
